Measurements taken from the supplement of paper PMC6555819.

Columns and labels:
Assay in all cases: PBM binding z-score (relative to random genomic background probes); higher = stronger binding; sequences stand for … in GC…GCGATTGACAGCGTAGAATGAAGG
[1] = test system: PPARg:RXRa DBDmut IVT, anti-RXR (DBD mutation: RXRa K156A/R161A, NR concentration 270 nM, RXRa partner concentration 90 nM)
Method in brief: (§1)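 Regression normalization was applied to scanned fluorescence from custom Agilent 4×180K protein-binding microarrays. Before scanning, arrays were incubated 1 h with ligand-free nuclear receptor dimers, and binding was detected with antibodies against each partner (one per run). Binding z-scores use the random background probes as reference.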

[2] = test system: PPARg:RXRa IVT, anti-PPARg (NR concentration 270 nM, RXRa partner concentration 90 nM)
Method in brief: as §1

[3] = test system: PPARg DBDmut:RXRa IVT, anti-PPARg (DBD mutation: PPARg1 K132A/R137A, NR concentration 270 nM, RXRa partner concentration 90 nM)
Method in brief: as §1

[4] = test system: PPARg DBDmut IVT, anti-PPARg (DBD mutation: PPARg1 K132A/R137A, NR concentration 270 nM)
Method in brief: as §1

[5] = test system: PPARg homodimer (NR concentration 180 nM)
Method in brief: as §1

[6] = test system: PXR:RXRa (NR concentration 270 nM, RXRa partner concentration 90 nM)
Method in brief: as §1

[7] = test system: PXR homodimer (NR concentration 270 nM)
Method in brief: as §1

[8] = test system: RARa:RXR (NR concentration 270 nM, RXRa partner concentration 90 nM)
Method in brief: as §1

[9] = test system: RARa homodimer (NR concentration 270 nM)
Method in brief: as §1

[10] = test system: RARb:RXRa (NR concentration 270 nM, RXRa partner concentration 90 nM)
Method in brief: as §1

Sequence | PBM binding z-score [1] | PBM binding z-score [2] | PBM binding z-score [3] | PBM binding z-score [4] | PBM binding z-score [5] | PBM binding z-score [6] | PBM binding z-score [7] | PBM binding z-score [8] | PBM binding z-score [9] | PBM binding z-score [10]
GCTTGTAGATCAAGGTTTAGAAAGACTAAGCTAA | 1.06 | 0.361 | -0.41 | 0.0012 | -0.0341 | -0.479 | -0.437 | -0.166 | 0.111 | -0.486
CAAACTAGGTCACGAAAGGTCCAAGTCGAATGAC | 8.4 | 9.01 | 1.98 | 0.788 | 2.59 | 3.32 | 0.339 | 3.32 | 1 | 4.51
AGTCAAAGTTCAATAGGTAACGTAAGATTCAGCT | 1.07 | 3.4 | 1.2 | 1.2 | 2.73 | 4.19 | 3.15 | 3.34 | 1.83 | 4.8
CATCAAAGTTCAACTAAGGTAACGTAAAGCACGC | 0.365 | 1.94 | 1.26 | 1.35 | 3.92 | 5.93 | 5.95 | 4.5 | 3.5 | 5.37
GGAACGAGGGCTAAGTTGATAGCATCTGTCGACG | 0.209 | 0.114 | 0.146 | -0.476 | -0.2 | -0.47 | -0.382 | -0.0692 | -0.234 | 0.086
CAGCCTAGGTAAGGGCCAGTATAGGAGGAACGTT | -0.707 | -0.473 | 0.308 | -0.484 | 0.0729 | -0.698 | -0.364 | -0.562 | -0.726 | -0.0366
CGAACTAGGCCAGAACAGGACAGTGAAGGATGAT | 3.99 | 3.44 | 0.251 | 0.0234 | 0.0323 | -0.123 | -0.145 | 0.379 | 0.0972 | 0.171
ATCGAAAGGTCGAATGTGAGTATACCCACCCGAA | 0.065 | 1.47 | 1.15 | 0.649 | 1.56 | 2.5 | 0.558 | 2.9 | 0.346 | 3.72
CCTACTGGGCCAGGGTCATTGATCAGTCAAAGCA | 1.49 | 3.62 | -1.03 | -0.896 | 0.994 | 3.06 | 0.381 | 3.61 | -0.641 | 2.51
TAGCCTAGGTCAGATCGGGCCAGTATCCGCTATA | 0.546 | 1.41 | -0.474 | -1.24 | 0.0691 | 0.834 | -0.885 | 1.1 | -1.32 | 3.02
CAAACTAGGTCACGAAAGGACAAAGTCGAATGAC | 8.65 | 9.28 | 5.83 | 2.82 | 2.7 | 4.22 | 0.691 | 3.22 | 1.93 | 4.54
ATATGTAGGTTACATCAGGGTCATTCAGGCTATG | 7.19 | 7.69 | 2.46 | 2.26 | 2.46 | 4.24 | 2.65 | 4.06 | 1.01 | 2.77
AGAATGAGGTTACCCAAGATCAGGGAAACGCTTG | 3.03 | 2.92 | 1.56 | 1.21 | 0.367 | 1.58 | -0.185 | 2.03 | -0.0633 | 1.82
TTACCAAGGTGAAAGGTCGTTGATGCACGCCTTG | 2.84 | 4.92 | 0.117 | -0.276 | 1.41 | 3.96 | 0.351 | 5.27 | 0.055 | 3.04
CGAACTAGGTAATTGACAGGACAGTGAATAGTAA | 5.41 | 4.17 | 0.954 | 0.672 | 0.615 | -0.222 | -0.131 | -0.274 | 0.178 | -0.185
CAAACTAGGGCACAGAGGTCAAAGTCCGTGCGTA | 7.7 | 7.94 | 4.77 | 2.72 | 4.24 | 6.12 | 8.42 | 6.5 | 1.61 | 4.41
GCTTGGAGATCAAGGTTAAGAAAGACTAAGCTAA | -0.178 | 0.209 | -0.0376 | -0.611 | 0.0193 | 0.278 | -0.313 | 1.12 | -0.305 | 0.871
TTACCAAGGTGAAAGGCCGTTGATGCACGCCTTG | 1.83 | 3.1 | 1.11 | -0.0172 | 1.5 | 0.172 | -0.516 | 1.1 | -0.123 | 1.66
CCTTACGGGTCACTCCAGGTTATAGGATCGGAGT | 2.49 | 4 | 0.265 | 0.385 | 1.86 | 5.21 | 0.588 | 4.1 | 0.817 | 3.8
TAGCCTAGGTCATTGGTCCAGTATAGTACGCATC | 2.05 | 2.93 | 0.413 | 0.614 | 1.51 | 1.76 | 0.043 | 2.39 | 0.179 | 3.58
CCTACTGGGCCATCTGGTCATTGATATCAACGTT | 3.95 | 4.15 | 0.821 | 0.613 | 0.5 | -0.397 | -0.43 | -0.692 | 0.0969 | 0.606
CAAACTAGGTCAAAGGTCAAAGTGGAGCCAACCA | 8.72 | 9.15 | 3.29 | 1.05 | 7.6 | 7.01 | 2.04 | 8.86 | 5.25 | 5.8
TCGAGTGGGTTAGGGGCATTCAGAATGGCGTCGA | 1.25 | 0.919 | -0.337 | -0.345 | 0.908 | 1.04 | 0.501 | 0.739 | 0.24 | 0.943
CCTTACGGGTCACTCCAGGTTATAGCGTCGGAGT | 2.49 | 3.79 | 0.79 | -0.822 | 2.29 | 5.1 | 0.516 | 4.18 | 0.581 | 3.74
CCTACTGGGCCAAAGGTTATTGATTCCAATGCTC | 5.27 | 5.88 | 0.256 | -0.287 | 0.925 | 1.39 | 0.0532 | 2.34 | -0.256 | 1.53
